PubChem BioAssay AID1159580 (chemical genetic matrix, 2015)
Where “and” joins values, the source holds several entries; their conditions need not be identical. Equal entries are not always repeated. The campaign covered roughly 5,500 compounds. About 2,000 (36%) were called active. About 18% were inconclusive and are not listed. Cut-off read from the data, not from the text of the source: active = normalized growth mostly below about 0.91 (no sharp cut-off); inconclusive = no clear call, values can overlap the other calls; inactive = mostly above about 0.92. Some of the results follow.

Assay: chemical genetic growth profiling, strain panel (AID 1159580);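 note: tested at 20 µM; growth read once vehicle control cultures reached saturation at 30 °C; 1 = growth at the plate median or of vehicle wells; lower values mean less growth of the strain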
Settings: S. cerevisiae deletion strains, growth OD
[1] = locus YAL040C, strain CLN3, active compounds read low
[2] = locus YCL061C, strain MRC1 (second series), active compounds read low
[3] = locus YDR150W, strain NUM1, active compounds read low
[4] = locus YDR363W, strain ESC2, active compounds read low
[5] = locus YER002W, strain NOP16, active compounds read low
[6] = locus YGR078C, strain PAC10, active compounds read low
[7] = locus YMR307W, strain GAS1, active compounds read low
[8] = locus YNL153C, strain GIM3, active compounds read low
[9] = locus YNL175C, strain NOP13, active compounds read low
[10] = locus YNL197C, strain WHI3, active compounds read low
[11] = locus YNL224C, strain SQS1, active compounds read low
[12] = locus YOR083W, strain WHI5 (second series), active compounds read low
[13] = locus YJR075W, strain HOC1, active compounds read low

Measured: normalized growth

N[C@@H](CCC(=O)N[C@H](CSN=O)C(=O)NCC(=O)O)C(=O)O
inactive: [1] 1 | [2] 1.01 | [3] 1 | [4] 1.05 | [5] 1 | [6] 1.02 | [7] 0.996 | [8] 1.01 | [9] 1.01 | [10] 1 | [11] 1 | [12] 1.01 | locus YPL055C, strain LGE1, active compounds read low 1.02 | locus YPL241C, strain CIN2, active compounds read low 0.995

CCn1ccnc1CC1COc2ccccc2O1 (configuration not stated)
inactive: [1] 1.02 | [2] 1 | [3] 1 | [4] 0.993 | [5] 1.01 | locus YGR229C, strain SMI1, active compounds read low 0.993 | [13] 1 | [7] 0.996 | locus YNL128W, strain TEP1, active compounds read low 1.01 | [9] 0.997 | [10] 0.996 | [11] 1.01 | [12] 1.07

COc1c2c(cc3c1OCO3)CCN(C)C2
inactive: locus YAL021C, strain ccr4, active compounds read low 0.987 | locus YAL026C, strain drs2, active compounds read low 1.01 | locus YAL030W, strain snc1, active compounds read low 1.01 | locus YBL061C, strain skt5, active compounds read low 1.02 | locus YBR009C, strain hhf1, active compounds read low 1.02 | locus YBR021W, strain FUR4, active compounds read low 0.988 | locus YBR023C, strain chs3, active compounds read low 1.01 | locus YBR171W, strain sec66, active compounds read low 1.03 | locus YBR229C, strain ROT2, active compounds read low 1.01 | locus YBR231C, strain swc5, active compounds read low 1.01 | locus YBR279W, strain paf1, active compounds read low 1 | locus YCL011C, strain gbp2, active compounds read low 1.01 | locus YCL016C, strain dcc1, active compounds read low 1.01 | locus YCL029C, strain bik1, active compounds read low 1 | locus YCL061C, strain MRC1, active compounds read low 1.02 | locus YCL069W, strain vba3, active compounds read low 1 | locus YCR088W, strain abp1, active compounds read low 1.01 | locus YDL005C, strain med2, active compounds read low 1.02 | locus YDL035C, strain GPR1, active compounds read low 1.02 | locus YDL040C, strain nat1, active compounds read low 0.996 | locus YDL074C, strain BRE1, active compounds read low 1.01 | locus YDL101C, strain DUN1, active compounds read low 1.02 | locus YDL185W, strain tfp1, active compounds read low 0.995 | locus YDL192W, strain arf1, active compounds read low 1.01 | locus YDR001C, strain nth1, active compounds read low 1.01 | locus YDR069C, strain doa4, active compounds read low 1.02 | locus YDR101C, strain arx1, active compounds read low 1 | locus YDR137W, strain rgp1, active compounds read low 1.01 | locus YDR159W, strain sac3, active compounds read low 1.01 | locus YDR162C, strain NBP2, active compounds read low 1.01 | locus YDR195W, strain ref2 0.999 | locus YDR297W, strain sur2, active compounds read low 0.999 | locus YDR318W, strain mcm21, active compounds read low 1 | locus YDR334W, strain swr1, active compounds read low 1.02 | locus YDR335W, strain msn5, active compounds read low 0.998 | locus YDR388W, active compounds read low 1 | locus YDR392W, strain spt3, active compounds read low 0.991 | locus YDR502C, strain sam2, active compounds read low 1 | locus YEL003W, strain gim4, active compounds read low 1.01 | locus YEL037C, strain rad23, active compounds read low 1 | locus YEL061C, strain CIN8 (second series), active compounds read low 1 | locus YEL061C, strain CIN8, active compounds read low 1.01 | locus YER015W, strain faa2, active compounds read low 1.01 | locus YER016W, strain bim1, active compounds read low 1.02 | locus YER110C, active compounds read low 0.996 | locus YER111C, strain swi4, active compounds read low 1.01 | locus YER155C, strain BEM2 (second series), active compounds read low 1.02 | locus YER155C, strain BEM2, active compounds read low 1.01 | locus YER167W, strain BCK2, active compounds read low 1 | locus YFR010W, strain ubp6, active compounds read low 1.02 | locus YGL078C, strain dbp3, active compounds read low 1 | locus YGL086W, strain mad1, active compounds read low 1.02 | locus YGL167C, strain pmr1, active compounds read low 1.02 | locus YGL173C, strain kem1, active compounds read low 1.02 | locus YGL227W, strain vid30, active compounds read low 1.01 | locus YGL240W, strain doc1, active compounds read low 1.02 | locus YGL248W, strain PDE1, active compounds read low 1.01 | locus YGL253W, strain hxk2, active compounds read low 1.01 | [6] 1.01 | locus YGR135W, strain pre9, active compounds read low 0.992 | locus YGR252W, strain gcn5, active compounds read low 0.986 | locus YHR013C, strain ard1, active compounds read low 1.01 | locus YHR027C, strain rpn1, active compounds read low 1.02 | locus YHR030C, strain SLT2, active compounds read low 1 and 1.06 | locus YHR079C, strain IRE1 (second series), active compounds read low 1.02 | locus YHR079C, strain IRE1, active compounds read low 1.05 | locus YHR094C, strain hxt1, active compounds read low 0.994 | locus YHR129C, strain ARP1, active compounds read low 1 | locus YHR142W, strain chs7, active compounds read low 0.991 | locus YHR200W, strain rpn10, active compounds read low 0.975 | locus YIL066C, strain RNR3, active compounds read low 1.01 | locus YIL073C, strain SPO22, active compounds read low 1.01 | locus YIL125W, strain kgd1, active compounds read low 1 | locus YIR030C, strain dcg1, active compounds read low 0.997 | locus YJL092W, strain hpr5, active compounds read low 1.01 | locus YJL095W, strain BCK1 (second series), active compounds read low 1.01 | locus YJL095W, strain BCK1, active compounds read low 0.996 and 1.04 | locus YJL115W, strain asf1, active compounds read low 1.01 | locus YJL129C, strain trk1, active compounds read low 1.03 | locus YJL134W, strain LCB3, active compounds read low 0.998 | locus YJL154C, strain vps35, active compounds read low 0.998 | locus YJL164C, strain tpk1, active compounds read low 0.992 | locus YJL166W, strain qcr8, active compounds read low 0.999 | locus YJL168C, strain set2, active compounds read low 1 | locus YJL187C, strain SWE1 (second series), active compounds read low 1.01 | locus YJL187C, strain SWE1, active compounds read low 1.01 | locus YJR043C, strain POL32, active compounds read low 1.02 | locus YJR066W, strain TOR1, active compounds read low 0.976 | [13] 1.01 | locus YKL009W, strain mrt4, active compounds read low 1.02 | locus YKL068W, active compounds read low 0.992 | locus YKL085W, strain MDH1 (second series), active compounds read low 0.999 | locus YKL085W, strain MDH1, active compounds read low 0.999 | locus YKL160W, strain elf1, active compounds read low 0.992 | locus YKL190W, strain CNB1, active compounds read low 1.01 | locus YKR001C, strain vps1, active compounds read low 0.964 | locus YKR026C, strain gcn3, active compounds read low 1.01 | locus YKR091W, strain srl3, active compounds read low 0.998 | locus YLL001W, strain dnm1, active compounds read low 0.991 | locus YLL026W, active compounds read low 1.01 | locus YLL041C, strain sdh2, active compounds read low 1.01 | locus YLR027C, strain aat2, active compounds read low 1.02 | locus YLR039C, strain RIC1, active compounds read low 1.02 | locus YLR058C, strain SHM2, active compounds read low 1.01 | locus YLR102C, strain apc9, active compounds read low 0.997 | locus YLR113W, strain HOG1, active compounds read low 1.04 | locus YLR221C, strain rsa3, active compounds read low 1.03 | locus YLR258W, strain gsy2, active compounds read low 0.999 | locus YLR262C, strain YPT6 (second series), active compounds read low 0.987 | locus YLR262C, strain YPT6, active compounds read low 1.01 | locus YLR268W, strain sec22, active compounds read low 1.01 | locus YLR320W, strain mms22, active compounds read low 1.02 | locus YLR330W, strain CHS5, active compounds read low 1.01 | locus YLR342W, strain FKS1 (second series), active compounds read low 1.01 | locus YLR342W, strain FKS1, active compounds read low 1 | locus YLR357W, strain rsc2, active compounds read low 1.01 | locus YLR370C, strain arc18, active compounds read low 1.01 | locus YLR371W, strain rom2, active compounds read low 1 | locus YLR384C, strain iki3, active compounds read low 1.02 | locus YLR418C, strain cdc73, active compounds read low 0.957 | locus YML016C, strain PPZ1, active compounds read low 0.986 | locus YML032C, strain rad52, active compounds read low 0.982 | locus YML120C, strain ndi1, active compounds read low 1 | locus YML124C, strain tub3, active compounds read low 0.99 | locus YMR058W, strain fet3, active compounds read low 1.02 | locus YMR078C, strain ctf18, active compounds read low 0.996 | locus YMR125W, strain sto1, active compounds read low 1 | locus YMR129W, active compounds read low 1.01 | locus YMR205C, strain PFK2, active compounds read low 0.996 | locus YMR223W, strain ubp8, active compounds read low 0.992 | locus YMR231W, strain pep5, active compounds read low 0.987 | locus YMR263W, strain SAP30, active compounds read low 1.02 | [7] 1.02 | locus YNL067W, strain RPL9B, active compounds read low 1.01 | locus YNL071W, strain lat1, active compounds read low 1 | [8] 1 | locus YNL183C, strain NPR1, active compounds read low 0.985 | locus YNL209W, strain ssb2, active compounds read low 1 | locus YNL233W, strain BNI4, active compounds read low 1.01 | locus YNL248C, strain rpa49, active compounds read low 1.02 | locus YNL250W, strain rad50, active compounds read low 0.993 | locus YNL271C, strain bni1, active compounds read low 1.01 | locus YNL298W, strain CLA4, active compounds read low 0.984 | locus YNL307C, strain MCK1, active compounds read low 1 | locus YNL322C, strain KRE1 (second series), active compounds read low 1.02 | locus YNL322C, strain KRE1, active compounds read low 1.01 | locus YNR049C, strain mso1, active compounds read low 1.01 | locus YNR052C, strain pop2, active compounds read low 1.01 | locus YOL012C, strain htz1 0.662 | locus YOL147C, strain pex11, active compounds read low 0.979 | locus YOR001W, strain rrp6, active compounds read low 1.04 | locus YOR061W, strain CKA2, active compounds read low 1.01 | locus YOR069W, strain VPS5, active compounds read low 1.01 | locus YOR070C, strain gyp1, active compounds read low 1.02 | locus YOR080W, strain dia2, active compounds read low 1.01 | locus YOR083W, strain WHI5, active compounds read low 0.991 | locus YOR106W, strain vam3, active compounds read low 1.02 | locus YOR136W, strain idh2, active compounds read low 1.02 | locus YOR144C, strain elg1, active compounds read low 0.985 | locus YOR184W, strain ser1, active compounds read low 1.04 | locus YOR231W, strain MKK1, active compounds read low 1.04 | locus YOR265W, strain rbl2, active compounds read low 1.01 | locus YOR270C, strain vph1, active compounds read low 1.01 | locus YOR290C, strain snf2, active compounds read low 0.981 | locus YOR316C, strain cot1, active compounds read low 0.991 | locus YPL051W, strain arl3, active compounds read low 1.01 | locus YPL078C, strain atp4, active compounds read low 0.981 | locus YPL106C, strain sse1, active compounds read low 0.996 | locus YPL240C, strain hsp82, active compounds read low 1.01 | locus YPL256C, strain CLN2, active compounds read low 1.06 | locus YPR119W, strain clb2, active compounds read low 1 | locus YPR141C, strain kar3, active compounds read low 0.991 | locus YPR163C, strain tif3, active compounds read low 0.995 | locus YPR167C, strain met16, active compounds read low 0.996 | strain wtn01, active compounds read low 0.997
